Experimental data published in PubChem BioAssay (NCATS).
Records with an inconclusive call do not appear. The source made the active and inactive calls. Calls follow the shape of the dose curve; as a rule, active = well fitted curve in the direction sought with a large enough effect; inconclusive = small, poorly fitted or top-dose-only effect, or another doubt; inactive = no such curve, though single readings can be large; an effect the other way counts as inactive or inconclusive.

Assays:
[1] = Quantitative High-Throughput drug screen in 47 multiple myeloma cell lines against the NCATS MIPE library collection: ARD_JJKsccE7 cell viability assay (AID 1918929)
Outline: (§1)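 Luminescent ATP measurement with CellTiter-Glo gives viability, scaled between DMSO-only wells (100%) and media-only wells (0%). Cells, 500 per well, faced library compounds for 48 hours at 37C.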

[2] = Quantitative High-Throughput drug screen in 47 multiple myeloma cell lines against the NCATS MIPE library collection: KMM1_JCRB cell viability assay (AID 1918960); also: nearly all actives have a fitted effect of over 30% in size
Outline: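 Myeloma cells, 500 per well, were exposed to MIPE 4.0 drugs by pin transfer for 48 h at 37 °C, 5% CO2. Viability was read as ATP luminescence with CellTiter-Glo, normalised to DMSO-only (100%) and medium-only (0%) wells.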

[3] = Quantitative High-Throughput drug screen in 47 multiple myeloma cell lines against the NCATS MIPE library collection: JIM3_ECACC cell viability assay (AID 1918963; also: nearly all actives have a fitted effect of over 35% in size)
Outline: (§2)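 Inhibition of cell viability is measured here. Each line was plated at 500 cells per well, treated with MIPE 4.0 drugs, kept 48 hours at 37C, then assayed for ATP content by CellTiter-Glo luminescence.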

[4] = Quantitative High-Throughput drug screen in 47 multiple myeloma cell lines against the NCATS MIPE library collection: INA6_PLB cell viability assay (AID 1918965; also: nearly all actives have a fitted effect of over 55% in size)
Outline: (§3)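 qHTS of the MIPE 4.0 collection: 500 myeloma cells/well, 48 h drug exposure at 37C in 5% CO2, then CellTiter-Glo for 5 min at room temperature before luminescence reading.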

[5] = Quantitative High-Throughput drug screen in 47 multiple myeloma cell lines against the NCATS MIPE library collection: H1112_PLB cell viability assay (AID 1918967; also: nearly all actives have a fitted effect of over 30% in size)
Outline: as §1

[6] = Quantitative High-Throughput drug screen in 47 multiple myeloma cell lines against the NCATS MIPE library collection: KMS27_JCRB cell viability assay (AID 1918970); details: KMS27 myeloma cells, CellTiter-Glo ATP viability, 48 h; viability (% of DMSO): at 45.8 µM (top of the series); also: nearly all actives have a fitted effect of over 30% in size
Outline: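 Myeloma cells (500 per well) were exposed to MIPE 4.0 compounds for 48 h at 37 °C, 5% CO2; viability was read as ATP luminescence with CellTiter-Glo, normalized to DMSO-only (100%) and media-only (0%) wells.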

[7] = Quantitative High-Throughput drug screen in 47 multiple myeloma cell lines against the NCATS MIPE library collection: KMS12BM_JCRB cell viability assay (AID 1918971); also: nearly all actives have a fitted effect of over 35% in size
Outline: (§4)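 Viability readout: CellTiter-Glo luminescence following 5 min room-temperature incubation with reagent. Prior exposure: 48 h, 37C, humidified 5% CO2, 500 cells per well.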

[8] = Quantitative High-Throughput drug screen in 47 multiple myeloma cell lines against the NCATS MIPE library collection: KMS12PE_JCRB cell viability assay (AID 1918972); also: nearly all actives have a fitted effect of over 30% in size
Outline: as §3

[9] = Quantitative High-Throughput drug screen in 47 multiple myeloma cell lines against the NCATS MIPE library collection: KMS26_JCRB cell viability assay (AID 1918975); also: nearly all actives have a fitted effect of over 45% in size
Outline: as §4

[10] = Quantitative High-Throughput drug screen in 47 multiple myeloma cell lines against the NCATS MIPE library collection: MOLP8_DSMZ cell viability assay (AID 1918977); also: nearly all actives have a fitted effect of over 45% in size
Outline: (§5)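 Viability after 48 h drug exposure was measured as ATP-dependent luminescence. Cells, 500 per well, sat at 37 °C under 5% CO2; DMSO wells set 100%, media-only wells 0%.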

[11] = Quantitative High-Throughput drug screen in 47 multiple myeloma cell lines against the NCATS MIPE library collection: NCIH929_DSMZ cell viability assay (AID 1918978); also: nearly all actives have a fitted effect of over 35% in size
Outline: as §5

[12] = Quantitative High-Throughput drug screen in 47 multiple myeloma cell lines against the NCATS MIPE library collection: Karpas620_DSMZ cell viability assay (AID 1918959); also: nearly all actives have a fitted effect of over 30% in size
Outline: as §2

[13] = Quantitative High-Throughput drug screen in 47 multiple myeloma cell lines against the NCATS MIPE library collection: Karpas417_ECACC cell viability assay (AID 1918961); details: Karpas417 myeloma viability, CellTiter-Glo ATP luminescence, 48 h; viability (% of DMSO): at 45.8 µM (top of the series)
Outline: as §3

[14] = Quantitative High-Throughput drug screen in 47 multiple myeloma cell lines against the NCATS MIPE library collection: KHM11_PLB cell viability assay (AID 1918962); also: nearly all actives have a fitted effect of over 35% in size
Outline: as §2

[15] = Quantitative High-Throughput drug screen in 47 multiple myeloma cell lines against the NCATS MIPE library collection: JJN3_DSMZ cell viability assay (AID 1918966; also: nearly all actives have a fitted effect of over 50% in size)
Outline: as §1

[16] = Quantitative High-Throughput drug screen in 47 multiple myeloma cell lines against the NCATS MIPE library collection: Karpas25_ECACC cell viability assay (AID 1918968; also: nearly all actives have a fitted effect of over 35% in size)
Outline: as §1

[17] = Quantitative High-Throughput drug screen in 47 multiple myeloma cell lines against the NCATS MIPE library collection: MMM1_PLB cell viability assay (AID 1918976); also: nearly all actives have a fitted effect of over 35% in size
Outline: as §5

[18] = Quantitative High-Throughput drug screen in 47 multiple myeloma cell lines against the NCATS MIPE library collection: JIM1_ECACC cell viability assay (AID 1918964)
Outline: as §1

[19] = Quantitative High-Throughput drug screen in 47 multiple myeloma cell lines against the NCATS MIPE library collection: KMS21BM_JCRB cell viability assay (AID 1918974); details: ATP luminescence, 48 h; viability: at 45.8 µM (top of the series)
Outline: as §1

[20] = Quantitative High-Throughput drug screen in 47 multiple myeloma cell lines against the NCATS MIPE library collection: KMS20_JCRB cell viability assay (AID 1918973); also: nearly all actives have a fitted effect of over 45% in size
Outline: as §1
Potency is read from the fitted curve at half-maximal effect.

Cc1cncc2cccc(S(=O)(=O)N3CCCN(C(=O)CN)C[C@@H]3C)c12
active: Potency [1] 16.6 µM | Potency [4] 16.6 µM | Potency [5] 20.9 µM | Potency [6] 0.418 µM | Potency [8] 16.6 µM | Potency [11] 18.7 µM
inactive: Potency [2] | Potency [3] | Potency [7] | Potency [9] | Potency [10]

O=C(C[C@@H]1CC=CCCC(=O)O[C@H](c2ccccc2)CNC1=O)NCc1ccc(Cl)cc1
active: viability (% of DMSO) [13] 118% | Potency [14] 2.64 µM | Potency [5] 4.69 µM
inactive: Potency [12] | Potency [2] | Potency [15] | Potency [16] | Potency [7] | Potency [9] | Potency [10]

Cc1cc(-c2nnc3n2CCCCC3)c(C)n1-c1ccccc1
inactive: Potency [1] | Potency [3] | Potency [4] | Potency [5] | Potency [16] | Potency [11]
active: Potency [8] 20.9 µM | Potency [17] 14.8 µM

CC[C@@]1([C@@H]2O[C@@H]([C@H]3O[C@@](O)(CO)[C@H](C)C[C@H]3C)C[C@H]2C)CC[C@H]([C@]2(C)CC[C@]3(C[C@H](O)[C@@H](C)[C@@H]([C@@H](C)[C@@H](OC)[C@H](C)C(=O)O)O3)O2)O1
active: Potency [1] 0.911 µM | Potency [14] 0.512 µM | Potency [3] 0.229 µM | Potency [18] 0.0645 µM | Potency [4] 0.257 µM | Potency [15] 0.257 µM | Potency [16] 3.23 µM | Potency [7] 0.0457 µM | Potency [8] 0.0911 µM | Potency [19] 0.144 µM | Potency [9] 0.182 µM | Potency [17] 0.575 µM | Potency [10] 0.204 µM | Potency [11] 0.288 µM

O=C(C=CC=Cc1ccc2c(c1)OCO2)N1CCCCC1
inactive: Potency [1] | Potency [14] | Potency [3] | Potency [15] | Potency [5] | Potency [7] | Potency [10] | Potency [11]
active: Potency [8] 16.6 µM

CNC(=O)c1cccc(-c2ccc3c(N4CCOC[C@H]4C)nc(N4CCOC[C@H]4C)nc3n2)c1
active: Potency [1] 1.18 µM | Potency [13] 0.0526 µM | Potency [18] 0.0132 µM | Potency [4] 0.526 µM | Potency [15] 0.0743 µM | Potency [16] 0.0743 µM | Potency [7] 0.0166 µM | Potency [8] 0.469 µM | Potency [20] 0.0935 µM | Potency [19] 0.166 µM | Potency [9] 1.18 µM | Potency [17] 0.0166 µM | Potency [10] 0.0235 µM | Potency [11] 0.0166 µM

CC(=CC(=O)Nc1ccccc1C(=O)O)c1ccc2ccccc2c1
active: Potency [1] 14.8 µM | Potency [18] 0.59 µM | Potency [16] 20.9 µM | Potency [8] 23.5 µM | Potency [11] 7.43 µM
inactive: Potency [19]

Cc1cn([C@@H]2O[C@H](CO)[C@@H](O)[C@H]2F)c(=O)[nH]c1=O
inactive: Potency [1] | Potency [3] | Potency [4] | Potency [5] | Potency [16] | Potency [11]
active: Potency [8] 13.2 µM

COc1ccc(CCC(=O)c2c(O)cc(O[C@@H]3O[C@H](CO)[C@@H](O)[C@H](O)[C@@H]3O[C@@H]3O[C@@H](C)[C@H](O)[C@@H](O)[C@@H]3O)cc2O)cc1O
inactive: Potency [1] | Potency [13] | Potency [6] | Potency [7] | Potency [8] | Potency [19] | Potency [9] | Potency [17]
active: Potency [3] 18.7 µM | Potency [16] 9.35 µM

NC(=NCCCCCCN=C(N)N=C(N)Nc1ccc(Cl)cc1)N=C(N)Nc1ccc(Cl)cc1
active: Potency [12] 18.7 µM | Potency [2] 18.7 µM | Potency [13] 20.9 µM | Potency [14] 5.9 µM | Potency [3] 8.33 µM | Potency [18] 23.5 µM | Potency [4] 1.66 µM | Potency [15] 3.32 µM | Potency [5] 2.64 µM | Potency [16] 2.96 µM | Potency [6] 16.6 µM | Potency [7] 9.35 µM | Potency [8] 16.6 µM | Potency [20] 3.32 µM | Potency [19] 7.43 µM | Potency [9] 16.6 µM | Potency [17] 20.9 µM | Potency [10] 8.33 µM | Potency [11] 3.32 µM

CC(C)c1cnn2c(NCc3ccccc3)cc(NCCCCCCN)nc12
active: Potency [1] 20.9 µM | Potency [2] 16.6 µM | Potency [4] 26.4 µM | Potency [15] 23.5 µM | Potency [6] 18.7 µM | Potency [7] 26.4 µM | Potency [8] 18.7 µM | Potency [19] 23.5 µM | Potency [9] 14.8 µM | Potency [17] 18.7 µM

C#C[C@]1(O)CC[C@@H]2[C@@H]3CCc4cc(O)ccc4[C@H]3CC[C@@]21C
active: Potency [1] 18.7 µM | Potency [13] 8.33 µM | Potency [3] 20.9 µM | Potency [4] 9.35 µM | Potency [5] 18.7 µM | Potency [16] 18.7 µM | Potency [7] 20.9 µM | Potency [8] 16.6 µM | Potency [20] 14.8 µM | Potency [9] 3.72 µM | Potency [17] 14.8 µM | Potency [11] 3.72 µM
